# Experimental data from PubChem BioAssay (Tox21).
# Inconclusive results are not listed. A call without a number means that no potency is given here. A number with no mark means an inactive call. The source made the active and inactive calls. Unless noted, calls follow the shape of the dose curve; as a rule, active = well fitted curve in the direction sought with a large enough effect in the repeat runs; inconclusive = weak or mixed curves; inactive = no such curve, though single readings can be large; an effect the other way counts as inactive or inconclusive.
# Columns and labels:
# [1] = qHTS assay to identify small molecule antagonists of the retinoid-related orphan receptor gamma (ROR-gamma) signaling pathway - cell viability counter screen (AID 1159520); also: nearly all actives have a fitted effect of over 50% in size; also: potency is read from the fitted curve at half-maximal effect
# How it was run: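 Tet-on ROR gamma CHO cells (1,000/well) were plated 4 hr, given compounds in DMSO for 2 hr at 37 C, then induced with 1 uM final doxycycline for 16 hr. Viability was read as ATP by CellTiter-Glo luminescence after 30 min.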
# [2] = target: Nuclear receptor ROR-gamma (Homo sapiens) (UniProt P51449); test: qHTS assay to identify small molecule antagonists of the retinoid-related orphan receptor gamma (ROR-gamma) signaling pathway (AID 1159521; also: nearly all actives have a fitted effect of over 50% in size; also: potency is read from the fitted curve at half-maximal effect)
# How it was run: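 Tet-on RORγ CHO cells carrying a ROR response element–luciferase reporter were pretreated with compounds for 2 h, then induced with 1 uM (final) doxycycline hyclate for 16 h at 37 C. Antagonism was read as decreased ONE-Glo luminescence.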
# [3] = target: Retinoic acid receptor RXR-alpha (Homo sapiens) (UniProt P19793); test: qHTS assay to identify small molecule agonists of the RXR signaling pathway (AID 1159527; calls by dose curve; also: nearly all actives have a fitted effect of over 35% in size)
# Sequence of Retinoic acid receptor RXR-alpha (Homo sapiens) (P19793 whole entry, looked up): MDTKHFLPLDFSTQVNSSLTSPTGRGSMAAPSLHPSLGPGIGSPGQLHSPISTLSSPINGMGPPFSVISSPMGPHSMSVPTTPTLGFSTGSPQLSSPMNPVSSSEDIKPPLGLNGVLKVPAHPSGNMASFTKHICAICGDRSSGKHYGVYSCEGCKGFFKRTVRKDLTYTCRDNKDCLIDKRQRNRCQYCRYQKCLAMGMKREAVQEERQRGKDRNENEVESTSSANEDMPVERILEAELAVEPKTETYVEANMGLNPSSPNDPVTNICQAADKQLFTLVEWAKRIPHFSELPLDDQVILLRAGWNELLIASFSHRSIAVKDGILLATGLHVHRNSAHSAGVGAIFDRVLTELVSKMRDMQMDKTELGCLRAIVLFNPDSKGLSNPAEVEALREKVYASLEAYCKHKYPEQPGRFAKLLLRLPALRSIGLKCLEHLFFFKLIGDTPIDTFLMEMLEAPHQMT
# How it was run: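 GeneBLAzer RXR-alpha-UAS-bla HEK 293T cells in medium with 2% charcoal-stripped FBS, pre-incubated 5 hr at 37 C, then exposed to compounds 16 hr. Beta-lactamase reporter read by FRET substrate, 2 hr room temperature, 460/530 nm emission.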
# [4] = qHTS assay to identify small molecule agonists of the RXR signaling pathway - cell viability counter screen (AID 1159529); also: nearly all actives have a fitted effect of over 50% in size; also: potency is read from the fitted curve at half-maximal effect
# How it was run: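 RXR-alpha-UAS-bla HEK 293T cells in medium with 2% charcoal-stripped FBS were preincubated 5 hr, then exposed to compounds for 16 hr at 37 C. Viability was read as CellTiter-Glo luminescence after 30 min at room temperature.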
# [5] = qHTS assay to identify small molecule antagonists of the retinoid acid receptor (RAR) signaling pathway - cell viability counter screen (AID 1159551); also: nearly all actives have a fitted effect of over 35% in size; also: potency is read from the fitted curve at half-maximal effect
# How it was run: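 Seed C3RL4 cells; next day add compound, then retinol to 1 uM final; incubate 6 h at 37 C; add CellTiter-Glo; read luminescence after 30 min at RT.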
# [6] = qHTS assay to identify small molecule agonists of the vitamin D receptor (VDR) signaling pathway - cell viability counter screen (AID 743224); also: potency is read from the fitted curve at half-maximal effect; nearly all actives have a fitted effect of over 50% in size
# How it was run: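 Here cell health was gauged by luminescent ATP detection (CellTiter-Glo, 30 min RT) in VDR-bla cells that had been incubated with test compounds for 16 h at 37C and 5% CO2.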
# [7] = qHTS assay to identify small molecule antagonists of the vitamin D receptor (VDR) signaling pathway - cell viability counter screen (AID 743225); also: nearly all actives have a fitted effect of over 50% in size; also: potency is read from the fitted curve at half-maximal effect
# How it was run: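 VDR-bla HEK 293T cells, 4 h pre-incubation at 37C, then compound plus 1-alpha,25-dihydroxyvitamin D3 (3 nM final) for 16 h. After the beta-lactamase FRET read, CellTiter-Glo was added to the same wells; luminescence after 30 min at room temperature.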
# [8] = qHTS assay to identify small molecule agonists of the AP-1 signaling pathway (AID 1159526; calls by dose curve)
# [9] = qHTS assay to identify small molecule antagonists of the retinoic acid receptor (RAR) signaling pathway (AID 1159552; also: nearly all actives have a fitted effect of over 50% in size; also: potency is read from the fitted curve at half-maximal effect)
# How it was run: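 RARE-luc C3RL4 cells; cpds + 1 uM (final) retinol, 6 hr, 37 C/5% CO2; luciferase reagent, 30 min RT, luminescence readout. Inhibitors of retinol-driven signal scored.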
# [10] = qHTS assay to identify small molecule agonists of the AP-1 signaling pathway - cell viability counter screen (AID 1159525; calls by dose curve; also: nearly all actives have a fitted effect of over 55% in size; also: potency is read from the fitted curve at half-maximal effect)
# How it was run: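 ME-180 AP-1-bla, 2500 cells/well, Opti-MEM + 0.5% dialyzed FBS; overnight 37 °C; cpd 15-pt titration, 5 h 37 °C; CellTiter-Glo 30 min RT; luminescence read; normalised to TOAB and DMSO controls.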
Structure (SMILES),Potency [1],Potency [2],Potency [3],Potency [4],Potency [5],Potency [6],Potency [7],Potency [8],Potency [9],Potency [10]
[Cl][Eu]([Cl])[Cl],inactive,inactive,inactive,inactive,inactive,–,–,–,–,–
CCCCCN=C(N)N/N=C/c1c[nH]c2ccc(OC)cc12,26.6 µM (active),33.5 µM (active),–,7.56 µM (active),29.8 µM (active),29.8 µM (active),16.9 µM (active),–,–,–
O=C(N[C@H](CO)[C@H](O)c1ccc([N+](=O)[O-])cc1)C(Cl)Cl,inactive,inactive,inactive,–,inactive,–,–,inactive,–,–
Cc1cc(Br)ccc1NC(=O)CCl,27.3 µM (active),19.3 µM (active),–,21.9 µM (active),inactive,12.3 µM (active),19.5 µM (active),–,–,–
CN1CCN(c2ccccc2/C=C2\SCCN(c3ccc(Cl)c(Cl)c3)C2=O)CC1,68.6 µM (active),7.7 µM (active),–,24.5 µM (active),–,38.9 µM (active),43.6 µM (active),–,–,–
Brc1cc(Br)cc(Br)c1,inactive,inactive,–,–,inactive,–,–,inactive,–,–
O=C(c1ccccc1)c1ccc(Cl)cc1,inactive,68.6 µM (active),–,–,inactive,–,–,–,inactive,–
Oc1ccc(C2(c3ccc(O)c(C4CCCCC4)c3)CCCCC2)cc1C1CCCCC1,24.3 µM (active),17.2 µM (active),–,19.5 µM (active),–,–,–,–,–,–
COc1ccc(OC)c(N=Nc2c(O)ccc3ccccc23)c1,30.6 µM (active),inactive,–,–,17.2 µM (active),–,–,–,–,–
O=c1cc[nH]cc1,inactive,inactive,–,inactive,inactive,–,–,inactive,–,–
CCCCCCCCCC[N+](C)(CCCCCCCCCC)CCC[Si](OC)(OC)OC,24.3 µM (active),21.7 µM (active),–,21.9 µM (active),30.6 µM (active),6.92 µM (active),–,–,61.1 µM (active),–
C=C1CC[C@H]2O[C@]2(C)CC[C@@H]2[C@@H]1CC2(C)C,inactive,inactive,inactive,–,inactive,–,–,inactive,–,–
C=C(C)CCO,inactive,inactive,inactive,inactive,inactive,–,–,–,–,–
O=C1CCC/C=C\CCCCCCCCCC1,inactive,inactive,–,–,inactive,–,inactive,–,–,inactive
O=C(Nc1ccccc1)c1cc(Cl)ccc1O,24.3 µM (active),12.2 µM (active),–,–,inactive,12.3 µM (active),12.3 µM (active),–,–,inactive
CC1(C)[C@H](C(=O)OCc2cccc(Oc3ccccc3)c2)[C@@H]1C=C(Cl)Cl,inactive,inactive,inactive,–,inactive,–,–,inactive,–,–
Cc1c(Cl)c(=O)oc2cc(O)ccc12,inactive,inactive,–,inactive,inactive,–,–,–,–,–
CO[Si](OC)(c1ccccc1)c1ccccc1,inactive,61.1 µM (active),–,–,inactive,–,–,–,–,–
O=C1C=CC(=O)N1c1cccc(N2C(=O)C=CC2=O)c1,12.2 µM (active),3.86 µM (active),–,–,21.7 µM (active),–,–,–,10.9 µM (active),13.8 µM (active)
CC(=O)CC(N)=O,inactive,inactive,inactive,inactive,inactive,–,–,inactive,inactive,–
CCOc1nc(F)cc2nc(S(=O)(=O)Nc3c(Cl)cccc3C(=O)OC)nn12,inactive,inactive,inactive,inactive,inactive,–,–,inactive,inactive,–
O=C1OCc2ccccc21,inactive,inactive,inactive,inactive,inactive,–,–,inactive,–,–
NC(=O)c1ccccc1Cl,inactive,inactive,inactive,inactive,inactive,–,–,inactive,–,–
O=C1CCC(=O)N1,inactive,inactive,inactive,–,inactive,–,–,inactive,–,–
NC(=O)C1CO1 (stereo not given),inactive,inactive,inactive,–,inactive,–,–,–,–,–
CCn1c2ccccc2c2ccccc21,inactive,inactive,inactive,–,inactive,–,–,–,inactive,–
C=C(C)C1CCC(C)CC1O (stereo not given),inactive,inactive,inactive,–,inactive,–,–,inactive,–,–
